Experiment [1] deals with Androgen receptor (Homo sapiens) (UniProt P10275). The experiment is described as follows: qHTS assay for small molecule agonists of androgen receptor signaling (AID 588515; active = well fitted curve in the direction sought with a large enough effect in the signal ratio, with a control signal flat; the % refers to the signal ratio; note: % is set by controls: 0 for no effect and ±100 for the full control effect). The settings on record: AR-UAS-bla HEK293, beta-lactamase ratio, agonist 16 h; stronger effect = higher value. Summed up:
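EC50 and efficacy came from Hill fits of titrations (up to 92 uM) normalized to 30 nM R1881 as 100% and DMSO as 0%. Compound exposure was 16 h at 37 C on AR-UAS-bla HEK293 cells, with a 405/460/530 nm CCF4 fluorescence read.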

The target is the same in experiment [2]. The experiment is described as follows: qHTS assay for small molecule antagonists of androgen receptor signaling (AID 588516; active = well fitted curve in the direction sought with a large enough effect in the signal ratio, with a control signal flat, not every such curve was filed as active; the % refers to the signal ratio; note: % is set by controls: 0 for no effect and ±100 for the full control effect). To be noted: AR-UAS-bla HEK293, beta-lactamase ratio, antagonist mode, 16 h; series mostly up to 76.8 µM. Summed up: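 Antagonist mode: inhibition of R1881-stimulated (10 nM final) bla reporter in GeneBLAzer AR HEK 293 cells, 16 h at 37C, compounds titrated. IC50 and efficacy from Hill-equation fits of 405/460–530 nm FRET ratios.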
(Quantitative high-throughput screening tests each substance at several concentrations.)

Experiment [3] deals with Bile acid receptor (Homo sapiens) (UniProt Q96RI1). The experiment is described as follows: qHTS assay for small molecule antagonists of farnesoid X receptor signaling (AID 588526; calls by dose curve; note: % is set by controls: 0 for no effect and ±100 for the full control effect). To be noted: HEK293T FXR-UAS-bla, beta-lactamase ratio, antagonist mode; series mostly up to 76.7 µM. Summed up: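 Concentration-response titrations were fitted to the Hill equation for half-maximal inhibition and maximal response, with data normalised to 50 uM chenodeoxycholic acid and DMSO control wells. Cells: FXR-UAS-bla HEK293T, dialyzed FBS.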
Chain of Bile acid receptor (Homo sapiens) (Q96RI1 whole entry, looked up): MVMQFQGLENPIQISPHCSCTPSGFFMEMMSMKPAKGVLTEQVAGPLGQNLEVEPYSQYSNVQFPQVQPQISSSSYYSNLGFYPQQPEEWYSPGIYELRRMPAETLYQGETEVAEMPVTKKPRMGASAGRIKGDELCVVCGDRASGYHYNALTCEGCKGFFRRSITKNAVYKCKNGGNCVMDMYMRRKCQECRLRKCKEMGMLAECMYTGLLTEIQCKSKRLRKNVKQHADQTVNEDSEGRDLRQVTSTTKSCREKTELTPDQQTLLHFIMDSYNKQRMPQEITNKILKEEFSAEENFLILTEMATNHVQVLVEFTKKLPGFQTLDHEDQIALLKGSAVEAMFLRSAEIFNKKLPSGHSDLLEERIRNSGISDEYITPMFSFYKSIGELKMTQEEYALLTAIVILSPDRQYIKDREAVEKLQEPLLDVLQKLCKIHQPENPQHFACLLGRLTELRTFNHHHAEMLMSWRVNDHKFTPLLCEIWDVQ

The target of experiment [4] is Glucocorticoid receptor (Homo sapiens) (UniProt P04150). The experiment is described as follows: qHTS assay for small molecule antagonists of glucocorticoid receptor signaling (AID 588533; active = well fitted inhibition curve with a large enough effect in the signal ratio, with a control signal flat, not every such curve was filed as active; the % refers to the signal ratio;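 note: cells stimulated with 2 nM dexamethasone as agonist; % is set by controls: 0 for no effect and ±100 for the full control effect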). The settings on record: HeLa MMTV-bla, GRE beta-lactamase ratio, antagonist mode, 18 h; series mostly up to 76.8 µM. Summed up:
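Antagonist-mode qHTS: compound titrations added to GRE-bla HeLa cells, then dexamethasone 2 nM final; 18 h, 37 C. CCF4 FRET fluorescence normalized to dexamethasone and DMSO; IC50 from Hill fit.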

Experiment [5] in a line: qHTS Assay for Inhibitors of Fructose-1,6-bisphosphate Aldolase from Giardia Lamblia: Giardia lamblia growth inhibition (AID 2785). Note: % is set by controls: 0 for no effect and ±100 for the full control effect; nearly all actives have a fitted effect of over 70% in size. To be noted: Giardia lamblia trophozoite growth inhibition; series mostly up to 57.5 µM. Summed up: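 G. lamblia WB trophozoites (100 cells/well) in modified TYI-S-33 medium, pH 7.0, were exposed to pin-transferred compounds or DMSO for 48 h at 37C in sealed bags. Viability was read as ATPlite luminescence after 20 min at room temperature.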

Experiment [6] can be described thus: qHTS Assay for Inhibitors of Fructose-1,6-bisphosphate Aldolase from Giardia Lamblia: Mammalian cellular toxicity (AID 2786).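 Note: compound exposure lasted 48 h before reading; % is set by controls: 0 for no effect and ±100 for the full control effect; nearly all actives have a fitted effect of over 60% in size.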 The settings on record: mammalian cell viability counter-screen; series mostly up to 57.5 µM. Summed up:
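Chinese hamster ovary cells (250/well, DMEM with 10% FBS and penicillin/streptomycin) were exposed to compounds for 48 h at 37 °C, 5% CO2. Viability was taken as cellular ATP content, read with ATPlite reagent after 20 min.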

The target of experiment [7] is Fructose-bisphosphate aldolase (Giardia intestinalis (strain ATCC 50803 / WB clone C6)) (UniProt A8B2U2). The experiment can be described thus: qHTS Assay for Inhibitors of Fructose-1,6-bisphosphate Aldolase from Giardia Lamblia: Primary screen confirmation (AID 2787).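 Note: aldolase product measured through coupled diaphorase step turning resazurin into fluorescent resorufin; % is set by controls: 0 for no effect and ±100 for the full control effect; nearly all actives have a fitted effect of over 45% in size.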 The settings on record: purified Giardia aldolase enzyme activity; series mostly up to 57.5 µM. Summed up:
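Confirmation of primary hits by qHTS up to 57.5 uM final compound. Enzyme at 40 nM with 30 uM ZnCl2, 10 min RT pre-incubation, then substrate/coupling/resorufin-forming detection mix for 20 min before fluorescence read at 525/598 nm.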

In experiment [8] the target is Fructose-bisphosphate aldolase A (Oryctolagus cuniculus) (UniProt P00883). The experiment can be described thus: qHTS Assay for Inhibitors of Fructose-1,6-bisphosphate Aldolase from Giardia Lamblia: Rabbit FBPA Selectivity (AID 2794). Note: % is set by controls: 0 for no effect and ±100 for the full control effect; nearly all actives have a fitted effect of over 60% in size. To be noted: Rabbit muscle FBPA enzyme inhibition, selectivity counter-screen; series mostly up to 57.5 µM. Summed up:
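To triage Class I aldolase inhibitors, rabbit FBPA activity is followed through a glyceraldehyde-3-phosphate-linked enzyme cascade feeding AmpLite Red. Compounds (up to 57.5 uM final) sit 10 min with coupling enzymes before substrate; fluorescence is read 20 min later.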

The nature of experiment [9]: qHTS Assay for Inhibitors of Fructose-1,6-bisphosphate Aldolase from Giardia Lamblia: Coupling assay counterscreen confirmation (AID 2795). Note: % is set by controls: 0 for no effect and ±100 for the full control effect; nearly all actives have a fitted effect of over 55% in size. The settings on record: GAPDH coupling enzyme counterscreen, biochemical; series mostly up to 57.5 µM. Summed up:
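Coupling enzymes were first exposed to test compounds (final up to 57.5 uM) for 10 min at room temperature. A substrate plus coupling-system plus AmpLite Red mixture was then added, and after 20 more minutes fluorescence was measured at 525/598 nm.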

Experiment [10] has as its target Cytochrome P450 3A4 (Homo sapiens) (UniProt P08684). The experiment can be described thus: qHTS Assay for Activators of Cytochrome P450 3A4 (AID 885). Note: nearly all actives have a fitted effect of over 65% in size. The settings on record: recombinant CYP3A4, Luciferin-PPXE luminescence, 60 min; series mostly up to 57.1 µM. Summed up:
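Signal was normalized against complete inhibition by 57 uM ketoconazole. The reaction used 20nM CYP3A4 with 25uM Luciferin-PPXE, 10-min compound preincubation and a 60-min NADPH-supported step at RT.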

Experiment [11] is described as follows: qHTS assay to identify small molecules that stimulate interleukin-8 (IL-8) secretion (AID 651758; active = well fitted activation curve with a large enough effect in the signal ratio; the % refers to the signal ratio; note: potency is the fitted concentration of half-maximal effect). To be noted: HTRF ratio (665/615); series mostly up to 92.2 µM. Summed up: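 THP-1, 2000 cells/well; cpd 16 h, 37 C; add cryptate + XL665 anti-IL-8 Abs; RT 1-3 h; TR-FRET read.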
The nature of experiment [12]: Counterscreen for APE1 Inhibitors: Fluorescent Dye Displacement Assay (AID 2564).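 For activity change, negative = inhibition: 0% = ThO with dsDNA and no compound and -100% = ThO without dsDNA.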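 Note: loss of thiazole orange fluorescence as the dye is displaced from duplex DNA.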 Note: potency is the fitted concentration of half-maximal effect. The settings on record: DNA fluorescent dye displacement counterscreen, fluorescence; series mostly up to 28.5 µM. Summed up: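 Compounds are scored by their ability to displace Thiazole Orange (250 nM) from a 50 nM TAMRA-tagged duplex bearing a tetrahydrofuran abasic site. Buffer is 50 mM Tris-HCl pH7.5, 50mM NaCl, 2 mM MgCl2, 0.01% Tween-20.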
Background: The purpose of a counterscreen is to sort out artefacts and off-target activity.

In experiment [13] the target is Endonuclease 4 (Escherichia coli (strain K12)) (UniProt P0A6C1). The experiment can be described thus: Counterscreen for APE1 Inhibitors: qHTS Assay for Inhibitors of Endonuclease IV (AID 2565).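 For activity change, negative = inhibition: plate controls were uninhibited enzyme wells for no effect and no enzyme buffer wells for full effect.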 Note: potency is the fitted concentration of half-maximal effect. To be noted: E. coli Endo IV, fluorogenic AP-site DNA cleavage; series mostly up to 27.1 µM. Summed up:
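2 nM enzyme was preincubated with compounds for 15 min at room temperature in 50 mM Tris-HCl pH 7.5, 50 mM NaCl, 2 mM MgCl2, 1 mM DTT, 0.01% Tween-20. 50 nM THF-abasic TAMRA/BHQ-2 duplex substrate started the reaction.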

The target in experiment [14] is DNA repair nuclease/redox regulator APEX1 (Homo sapiens) (UniProt P27695). The experiment is described as follows: Confirmation qHTS Assay for Inhibitors of the Human Apurinic/apyrimidinic Endonuclease 1 (APE1) (AID 2572). Note: potency is the fitted concentration of half-maximal effect; nearly all actives have a fitted effect of over 30% in size. To be noted: purified APE1, fluorogenic abasic-site DNA cleavage. Summed up:
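Fluorescence gain at 598 nm (Ex 525 nm) reports APE1 cleavage of a TAMRA/BHQ-2-labelled duplex carrying a tetrahydrofuran abasic site, 50 nM final. Activity taken as third-minus-first kinetic read after 15 min compound preincubation, room temperature.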

Experiment [15] shares this target. The experiment is described as follows: qHTS FP-Based Assay for Inhibitors of the Human Apurinic/apyrimidinic Endonuclease 1 (APE1) (AID 2573). Note: % is set by controls: 0 for no effect and ±100 for the full control effect. To be noted: APE1 binding to TAMRA-labelled double-stranded DNA, fluorescence polarization displacement; series mostly up to 28.5 µM.
For experiment [16], the target named is Lethal(3)malignant brain tumor-like protein 1 (Homo sapiens) (UniProt Q9Y468). The experiment can be described thus: qHTS Assay for the Inhibitors of L3MBTL1: Hit Validation (AID 540279). Note: potency is the fitted concentration of half-maximal effect; nearly all actives have a fitted effect of over 70% in size. To be noted: L3MBTL1 methyl-lysine binding inhibition, biochemical qHTS. Summed up: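 AlphaScreen competition format: 50 nM L3MBTL1 preincubated 30 min at room temperature with 75 nM biotinylated H3(1-15)K9me1 peptide, then compounds added for 30 min, then streptavidin donor and nickel chelate acceptor beads (10 ug/mL final) for 30 min dark.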
Chain of Lethal(3)malignant brain tumor-like protein 1 (Homo sapiens) (Q9Y468 whole entry, looked up): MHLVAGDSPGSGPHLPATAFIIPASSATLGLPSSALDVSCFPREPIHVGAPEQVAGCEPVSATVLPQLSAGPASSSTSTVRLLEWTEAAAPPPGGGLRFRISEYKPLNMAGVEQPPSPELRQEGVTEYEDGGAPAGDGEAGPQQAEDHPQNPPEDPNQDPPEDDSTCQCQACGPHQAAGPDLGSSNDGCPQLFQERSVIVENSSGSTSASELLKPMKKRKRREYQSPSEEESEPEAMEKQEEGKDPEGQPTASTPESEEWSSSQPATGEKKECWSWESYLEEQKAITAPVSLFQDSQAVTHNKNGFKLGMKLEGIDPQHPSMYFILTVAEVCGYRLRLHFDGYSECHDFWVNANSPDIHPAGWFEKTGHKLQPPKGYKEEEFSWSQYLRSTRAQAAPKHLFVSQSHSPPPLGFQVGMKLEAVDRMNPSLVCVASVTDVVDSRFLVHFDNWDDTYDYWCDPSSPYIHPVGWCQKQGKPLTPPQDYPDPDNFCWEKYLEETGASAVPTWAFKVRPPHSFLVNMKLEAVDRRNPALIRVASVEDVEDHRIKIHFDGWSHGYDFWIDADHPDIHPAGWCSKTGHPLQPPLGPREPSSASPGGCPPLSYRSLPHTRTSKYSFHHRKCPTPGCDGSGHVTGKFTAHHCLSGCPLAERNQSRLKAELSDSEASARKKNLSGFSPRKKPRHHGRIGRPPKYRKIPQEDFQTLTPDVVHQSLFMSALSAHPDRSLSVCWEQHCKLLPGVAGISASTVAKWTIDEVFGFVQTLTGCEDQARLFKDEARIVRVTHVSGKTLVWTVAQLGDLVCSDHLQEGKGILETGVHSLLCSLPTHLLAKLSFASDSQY

Experiment [17] is described as follows: Cell Viability - Jurkat (AID 426;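 active = dose-dependent loss of cell ATP signal giving a full or clear fitted curve, ranked by lower potency value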;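 note: potency is the fitted concentration of half-maximal effect; cells exposed to compound for 40 hours at 37 °C before ATP read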). The settings on record: qHTS. Summed up:
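Seed 5000 Jurkat E6-1 cells/well; add compound; incubate 40 hr at 37 °C; add CellTiter-Glo; wait 20 min at room temperature; read luminescence. Fit concentration-response with Hill equation for AC50.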

A number with no mark means an inactive call. Records with an inconclusive call do not appear. Some of the results follow. Calls of active or inactive are those of the source. Unless noted, calls come from the whole dose curve; as a rule, active = well fitted curve in the direction sought with a large enough effect; inconclusive = small, poorly fitted or top-dose-only effect, or another doubt; inactive = no such curve, though single readings can be large; an effect the other way counts as inactive or inconclusive.

Chain of DNA repair nuclease/redox regulator APEX1 (Homo sapiens) (P27695 whole entry, looked up): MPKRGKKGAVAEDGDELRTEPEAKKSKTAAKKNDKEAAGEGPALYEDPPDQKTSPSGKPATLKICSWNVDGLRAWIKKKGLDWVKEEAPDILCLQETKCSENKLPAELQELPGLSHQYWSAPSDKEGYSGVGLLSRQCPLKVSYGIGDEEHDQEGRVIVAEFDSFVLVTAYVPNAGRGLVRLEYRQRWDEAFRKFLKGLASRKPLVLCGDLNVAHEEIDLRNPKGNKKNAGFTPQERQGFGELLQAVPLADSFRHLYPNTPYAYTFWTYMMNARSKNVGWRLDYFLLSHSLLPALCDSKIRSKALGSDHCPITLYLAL
Chain of Fructose-bisphosphate aldolase A (Oryctolagus cuniculus) (P00883 whole entry, looked up): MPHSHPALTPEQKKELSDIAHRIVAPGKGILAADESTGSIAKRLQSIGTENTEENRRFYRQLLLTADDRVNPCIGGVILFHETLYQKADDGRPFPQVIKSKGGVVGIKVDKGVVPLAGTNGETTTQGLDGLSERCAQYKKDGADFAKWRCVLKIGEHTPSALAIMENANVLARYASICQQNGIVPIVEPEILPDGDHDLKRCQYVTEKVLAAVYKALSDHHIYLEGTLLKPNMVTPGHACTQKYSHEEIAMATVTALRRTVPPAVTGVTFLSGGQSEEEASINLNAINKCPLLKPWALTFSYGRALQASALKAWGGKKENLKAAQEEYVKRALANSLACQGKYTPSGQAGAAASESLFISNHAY
Chain of Glucocorticoid receptor (Homo sapiens) (P04150 whole entry, looked up): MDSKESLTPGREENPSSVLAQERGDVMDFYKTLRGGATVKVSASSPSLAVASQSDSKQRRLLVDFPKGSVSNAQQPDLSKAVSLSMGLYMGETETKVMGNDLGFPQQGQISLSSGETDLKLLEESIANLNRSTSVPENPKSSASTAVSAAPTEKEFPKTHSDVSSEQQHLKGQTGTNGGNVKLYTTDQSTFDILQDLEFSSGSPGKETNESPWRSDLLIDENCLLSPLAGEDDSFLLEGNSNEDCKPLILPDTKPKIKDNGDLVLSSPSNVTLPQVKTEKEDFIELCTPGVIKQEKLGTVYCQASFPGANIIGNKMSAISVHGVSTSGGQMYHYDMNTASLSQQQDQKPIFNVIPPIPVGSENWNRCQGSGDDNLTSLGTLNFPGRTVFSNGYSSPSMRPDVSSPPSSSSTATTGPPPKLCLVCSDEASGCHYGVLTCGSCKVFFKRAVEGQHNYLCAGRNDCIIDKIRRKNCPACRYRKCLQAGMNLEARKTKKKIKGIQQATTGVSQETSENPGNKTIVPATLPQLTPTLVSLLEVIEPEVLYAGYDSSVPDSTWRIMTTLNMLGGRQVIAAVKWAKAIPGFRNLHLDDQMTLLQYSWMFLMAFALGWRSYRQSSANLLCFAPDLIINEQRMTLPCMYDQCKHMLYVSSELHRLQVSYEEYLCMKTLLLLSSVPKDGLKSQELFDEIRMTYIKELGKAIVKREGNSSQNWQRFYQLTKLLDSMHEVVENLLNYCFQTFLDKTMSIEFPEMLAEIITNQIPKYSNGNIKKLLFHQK
Chain of Androgen receptor (Homo sapiens) (P10275 whole entry, looked up): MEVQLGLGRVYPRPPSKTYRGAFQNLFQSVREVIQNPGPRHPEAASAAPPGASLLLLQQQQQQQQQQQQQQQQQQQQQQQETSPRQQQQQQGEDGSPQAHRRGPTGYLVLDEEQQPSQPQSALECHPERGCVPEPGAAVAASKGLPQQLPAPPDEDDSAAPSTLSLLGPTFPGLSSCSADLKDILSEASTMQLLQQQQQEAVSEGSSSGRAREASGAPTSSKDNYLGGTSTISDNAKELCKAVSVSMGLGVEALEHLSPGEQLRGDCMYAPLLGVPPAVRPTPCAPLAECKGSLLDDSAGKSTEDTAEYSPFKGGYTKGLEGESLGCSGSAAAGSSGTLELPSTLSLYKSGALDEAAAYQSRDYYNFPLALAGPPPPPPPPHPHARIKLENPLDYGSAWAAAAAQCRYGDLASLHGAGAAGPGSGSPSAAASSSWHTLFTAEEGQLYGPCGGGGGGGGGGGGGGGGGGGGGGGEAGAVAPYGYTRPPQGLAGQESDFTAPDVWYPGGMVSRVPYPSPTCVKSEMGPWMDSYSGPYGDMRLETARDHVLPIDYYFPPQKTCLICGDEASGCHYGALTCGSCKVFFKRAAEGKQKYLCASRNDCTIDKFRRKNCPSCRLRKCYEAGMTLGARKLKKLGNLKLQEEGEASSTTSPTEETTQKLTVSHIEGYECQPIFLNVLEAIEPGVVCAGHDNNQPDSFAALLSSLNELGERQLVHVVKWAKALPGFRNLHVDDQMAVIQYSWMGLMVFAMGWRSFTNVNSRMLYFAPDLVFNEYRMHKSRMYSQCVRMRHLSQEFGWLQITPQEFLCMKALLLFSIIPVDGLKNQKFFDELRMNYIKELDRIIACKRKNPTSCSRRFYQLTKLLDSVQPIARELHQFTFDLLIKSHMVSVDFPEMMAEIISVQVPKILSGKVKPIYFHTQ
Chain of Fructose-bisphosphate aldolase (Giardia intestinalis (strain ATCC 50803 / WB clone C6)) (A8B2U2 whole entry, looked up): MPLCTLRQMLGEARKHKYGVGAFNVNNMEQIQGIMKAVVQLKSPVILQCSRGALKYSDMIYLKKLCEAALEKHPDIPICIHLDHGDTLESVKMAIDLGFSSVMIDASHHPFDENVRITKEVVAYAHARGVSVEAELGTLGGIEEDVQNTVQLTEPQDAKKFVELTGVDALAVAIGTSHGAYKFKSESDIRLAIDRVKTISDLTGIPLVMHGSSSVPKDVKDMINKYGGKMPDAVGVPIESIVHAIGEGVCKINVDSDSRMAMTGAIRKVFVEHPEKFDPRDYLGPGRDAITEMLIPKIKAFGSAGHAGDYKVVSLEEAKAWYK
Chain of Cytochrome P450 3A4 (Homo sapiens) (P08684 whole entry, looked up): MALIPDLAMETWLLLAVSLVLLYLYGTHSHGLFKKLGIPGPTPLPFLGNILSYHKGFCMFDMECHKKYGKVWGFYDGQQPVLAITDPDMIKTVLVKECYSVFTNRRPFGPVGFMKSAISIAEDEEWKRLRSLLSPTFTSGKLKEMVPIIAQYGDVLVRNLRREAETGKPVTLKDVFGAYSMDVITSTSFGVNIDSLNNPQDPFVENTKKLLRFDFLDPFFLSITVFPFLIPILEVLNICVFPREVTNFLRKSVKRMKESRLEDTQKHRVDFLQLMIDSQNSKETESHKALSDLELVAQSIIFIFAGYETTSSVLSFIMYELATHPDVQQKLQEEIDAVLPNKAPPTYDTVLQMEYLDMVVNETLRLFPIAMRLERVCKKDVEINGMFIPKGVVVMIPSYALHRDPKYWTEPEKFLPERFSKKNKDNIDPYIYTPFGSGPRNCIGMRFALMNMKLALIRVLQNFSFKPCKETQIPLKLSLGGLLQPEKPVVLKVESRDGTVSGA

For the molecule `N#CC(Cl)(Cl)Cl`, in experiment [1], the activation is -3.49%. The outcome in experiment [2], in [3] and in [4] was inactive.
Turning to `Cc1ccc(N)c(C)c1`, in [3], the result was inactive.
For the molecule `ClCC(Br)CBr` (stereo unspecified), in experiment [4], the outcome was inactive.
Regarding `Nc1c(Br)cc([N+](=O)[O-])cc1[N+](=O)[O-]`, the activation in experiment [1] is -3.78%. Also, the outcome in [3] was inactive.
In the case of `COc1ccccc1CN1CCN(C(=O)Cc2ccccc2)CC1`, the outcome in experiment [5], in experiment [6], in [7], in experiment [8] and in experiment [9] was inactive.
`Oc1cc(Cl)c(Cl)c(Cl)c1`: the Potency entry in experiment [10] was “inactive”.
As to `CN(C)c1ccc(N=Nc2ccccc2)cc1`, the result in [3] was inactive.
With `BrCC(Br)(Br)Br`, the activation in [1] is 1.19%. Besides, the Potency in experiment [11] was 42.2 µM (active).
Take `O=C(NC(=S)N1C[C@H]2C[C@H](C1)c1cccc(=O)n1C2)c1ccc(F)cc1`: the call in experiment [5], in experiment [6], in experiment [7], in experiment [8] and in [9] was inactive.
In the case of `Cc1c(C(=O)O)cccc1-n1c(C)cc(/C=C2\C(=O)NC(=O)N(c3ccc4c(c3)OCO4)C2=O)c1C`, the Potency entry in experiment [12] and in experiment [13] was “inactive” in each case. Besides, the Potency was 12.6 µM (active) in experiment [14] and 1.68 µM (active) in [16]. Further, in experiment [15], the molecule was called inactive.
Consider `O=[N+]([O-])c1cccc(CCl)c1`, for which the result in experiment [4] was inactive.
On to `COc1ccc(CNCCc2c[nH]c3ccccc23)cc1OC`, for which, in experiment [5], the activity change, negative = inhibition is 0.258% [at 10.4 µM]. In addition, the molecule was classed as inactive in experiment [6], in experiment [7], in [8] and in experiment [9].
For the molecule `O=C(O)c1cc[c]([Sb](=[O])([OH])[OH])cc1[N+](=O)[O-]`, the figures for the Potency in [13] and in experiment [14] were 10 µM (active) and 0.0562 µM (active), respectively.
For `N#C/C=C/C#N`, the outcome in experiment [4] was inactive.
Regarding `O=C(OCC1O[C@@H](OC(=O)c2cc(O)c(O)c(O)c2)[C@@H](OC(=O)c2cc(O)c(O)c(O)c2)[C@@H](OC(=O)c2cc(O)c(O)c(O)c2)[C@@H]1OC(=O)c1cc(O)c(O)c(O)c1)c1cc(O)c(O)c(O)c1` (stereo partly specified), the Potency is 3.98 µM (active) in experiment [12] and 0.0063 µM (active) in experiment [14].
As for `[C-]1=CC=CC1.[C-]1=CC=CC1.[Cl-].[Cl-].[Ti+4]`, the Potency in experiment [17] is 55.7 µM (active).
`Oc1cc(Cl)c(Cl)c(Cl)c1Cl`: in [17], the Potency was 54.1 µM (active). In addition, in [10], the Potency result was “inactive”.
`CCCCC(=O)N/N=C/c1c(O)n(-c2ccccc2)c(=O)[nH]c1=O`: the call in [5], in [6], in experiment [7], in [8] and in [9] was inactive.
